From PubChem BioAssay (NCI)
Compounds without any hit were thinned out: in the full panel of roughly 79,000, 15% have a hit. A number with no mark means an inactive call. Calls of active or inactive are those of the source. Rule as the data show it: active = growth inhibition above about 70%; inactive = the rest.

Experiment: NCI Yeast Anticancer Drug Screen. Data for the rad18 strain (AID 177)
Settings: S. cerevisiae rad18 mutant growth inhibition, active compounds read high
Protocol: Growth inhibition of yeast strains with defined genetic alterations is measured as a screen for potential anti-cancer activity. Selected strains with alterations in DNA damage repair or cell cycle control were exposed to compounds and growth inhibition was measured relative to vehicle treated controls. The strain used in this assay is rad18

CCOC(=O)/C(=C\c1cccc(C)c1)C(C)=O
growth inhibition (at 1.2 µM): 3%
growth inhibition (at 3.7 µM): 12%
growth inhibition (at 11.0 µM): 65%
growth inhibition (at 33.0 µM): 89% (active)
growth inhibition (at 100.0 µM): 98% (active)

CCOc1ccc2nc3ccccc3c(N)c2c1
growth inhibition (at 1.2 µM): 4%
growth inhibition (at 3.7 µM): 8%
growth inhibition (at 11.0 µM): 30%
growth inhibition (at 33.0 µM): 83% (active)
growth inhibition (at 100.0 µM): 97% (active)

COc1cc2oc3ccccc3c(=O)c2cc1CSc1ccccc1N
growth inhibition (at 1.2 µM): -14%
growth inhibition (at 3.7 µM): -7%
growth inhibition (at 11.0 µM): -12%
growth inhibition (at 33.0 µM): 8%
growth inhibition (at 100.0 µM): 3%

Nc1ccc(/C=C/c2ccc3cccnc3c2)cc1
growth inhibition (at 1.2 µM): 1%
growth inhibition (at 3.7 µM): 1%
growth inhibition (at 11.0 µM): 11%
growth inhibition (at 33.0 µM): 59%
growth inhibition (at 100.0 µM): 77% (active)

CCc1c(Cl)c(C)c(Cl)c(O)c1Cl
growth inhibition (at 1.2 µM): -19%
growth inhibition (at 3.7 µM): -32%
growth inhibition (at 11.0 µM): -19%
growth inhibition (at 33.0 µM): 96% (active)
growth inhibition (at 100.0 µM): 99% (active)

Cc1c2cc[n+](CCO)cc2c(C)c2c1[nH]c1ccc(O)cc12
growth inhibition (at 1.2 µM): 20%
growth inhibition (at 3.7 µM): 20%
growth inhibition (at 11.0 µM): 19%
growth inhibition (at 33.0 µM): 40%
growth inhibition (at 100.0 µM): 49%

CCC(C)COC(=O)Nc1cccc(Cl)c1 (stereo not given)
growth inhibition (at 1.2 µM): 4%
growth inhibition (at 3.7 µM): 5%
growth inhibition (at 11.0 µM): 1%
growth inhibition (at 33.0 µM): 27%
growth inhibition (at 100.0 µM): 98% (active)

CCCN=Cc1cc(Cc2ccc(O)c(C=NCCC)c2)ccc1O
growth inhibition (at 1.2 µM): 45%
growth inhibition (at 3.7 µM): 95% (active)
growth inhibition (at 11.0 µM): 98% (active)
growth inhibition (at 33.0 µM): 99% (active)
growth inhibition (at 100.0 µM): 99% (active)
